Screening results as filed in PubChem BioAssay.
In the library only some 2.9% were active in any assay of this set; here they are far more common.
GLP1R cytotox: cytotoxicity in counter-screen for GLP-1R inverse agonists; AID 624418; 410,000 compounds, 0.13% hits; Potency, µM (series often up to 38.3 µM), without a hit: top-dose activity change, negative = inhibition, usual class: inhibitors; HEK293 cAMP-luciferase reporter cells, luminescence, 24 h;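 further: loss of luciferase light is scored as toxicity; potency means the concentration at half of the fitted maximal effect; on the % scale 0 is the no-effect control and ±100 the full control effect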
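To flag toxic compounds, the library was rerun on cells for 24 hr at 37 deg C and 5% CO2. Viability-linked luminescence was captured 12 min after adding luciferase detection reagent.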
GLP1R ag: GLP-1 receptor (human) agonism; HEK293 GLP-1R CRE-luciferase, luminescence, 4-6 h; cells express a hypersensitive GLP-1R form; Potency, µM (top dose mostly 45.6 µM), inactives show at the highest dose activation, actives largely listed as activators; 380,000 compounds, 0.007% hits; AID 624172; further: potency means the concentration at half of the fitted maximal effect; % of control where 0% means no effect
Target sequence (P43220 whole entry, looked up): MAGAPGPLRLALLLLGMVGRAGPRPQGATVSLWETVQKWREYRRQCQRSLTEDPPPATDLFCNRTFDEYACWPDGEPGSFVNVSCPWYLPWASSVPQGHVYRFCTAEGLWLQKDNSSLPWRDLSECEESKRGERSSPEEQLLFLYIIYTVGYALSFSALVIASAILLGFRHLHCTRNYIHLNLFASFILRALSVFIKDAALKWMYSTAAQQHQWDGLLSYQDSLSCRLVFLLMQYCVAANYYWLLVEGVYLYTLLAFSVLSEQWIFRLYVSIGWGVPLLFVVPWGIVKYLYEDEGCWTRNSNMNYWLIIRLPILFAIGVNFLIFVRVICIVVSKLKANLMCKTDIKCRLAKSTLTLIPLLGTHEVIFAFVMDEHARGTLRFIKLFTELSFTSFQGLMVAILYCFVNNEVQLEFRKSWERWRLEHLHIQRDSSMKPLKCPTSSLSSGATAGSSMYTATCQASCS
LDHA block: blocks human lactate dehydrogenase A | P00338 | AID 1347041 | purified LDHA, NADH/diaphorase-resazurin fluorescence; stronger effect = lower value | 480,000 compounds, 0.15% hits | activity change, % (values are at about 110 or 230 µM); in the data active means activity change below about -30%; inconclusive means mostly about -25% to -30%;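 further: plate controls were DMSO wells for no effect and wells without enzyme for full effect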
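Human LDH5 (2 nM) was incubated with 0.06 mM NADH and 0.2 mM pyruvate for 5 min at room temperature in Tris pH 7.4. Remaining NADH was coupled through diaphorase/resazurin, and resorufin fluorescence was read at 0 and 20 min.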
ClpP mod: qHTS Assay for Activators of ClpP | Potency, µM (titrated, usually from 57.5 µM), for the others: top-dose activity change, negative = active | 340,000 compounds, 1.9% hits | ATP-dependent Clp protease proteolytic subunit (Bacillus subtilis (strain 168)), P80244 | purified B. subtilis ClpP, FRET peptide cleavage, 20 min; active means well fitted falling curve with a large enough effect; inconclusive means small, poorly fitted or top-dose-only effect; inactive means no such curve, though single readings can be large or run the other way; further: potency means the concentration at half of the fitted maximal effect; the source files actives as falling curves though it sought activators and does not explain the sign; nearly all actives have a fitted effect of over 65% in size
Target sequence (P80244 whole entry, looked up): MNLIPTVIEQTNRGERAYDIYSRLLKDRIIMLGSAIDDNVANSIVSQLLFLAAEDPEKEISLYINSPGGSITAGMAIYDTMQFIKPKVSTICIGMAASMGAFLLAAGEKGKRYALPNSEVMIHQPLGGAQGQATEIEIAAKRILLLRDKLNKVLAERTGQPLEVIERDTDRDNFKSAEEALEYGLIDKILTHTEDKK
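Buffer: 100 mM Tris/HCl pH8, 100 mM KCl, 0.05% low protease BSA, 2.5% glycerol, 0.01% Tween-20. ClpP 10 microg/mL final; 20 min RT; delta FRET normalized to ADEP and DMSO controls.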
p53 reactivation: restores transcriptional activity of mutant p53 | H1299 p53-A138V BP100-luciferase reporter, luminescence, 24 h | Potency, µM (highest dose often 92.2 µM), without a hit: top-dose activity change, positive = activation, hits mostly activators | 320,000 compounds, 0.063% hits | AID 504706; further: potency means the concentration at half of the fitted maximal effect; % of control where 0% means no effect; nearly all actives have a fitted effect of over 45% in size
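p53-null H1299 cells stably carrying temperature-sensitive p53-A138V and a BP100-luciferase reporter were pinned with compounds (4-point, 1:5 series) and held 24 hrs at 37 deg C. Luminescence was read 10 min after detection reagent.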
GLP-1R inv ag: acts as inverse agonist at human GLP-1 receptor; 410,000 compounds, 1.6% hits; Potency, µM (doses to about 38.3 µM), inactives show top-dose activity change, negative = inhibition, hits mostly inhibitors; HEK293 GLP-1R CRE-luciferase, luminescence, 24 h; GLP-1R form is constitutively active; P43220; further: potency means the concentration at half of the fitted maximal effect; on the % scale 0 is the no-effect control and ±100 the full control effect; nearly all actives have a fitted effect of over 55% in size
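Inverse agonism was detected as reduced cAMP-driven luciferase luminescence after 24 h compound treatment. The cells were HEK293 clones expressing constitutively active human GLP-1R with the reporter. Reporter-only and GPR119 cell lines served as counterscreen controls.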
* marks the source's active call; other numbers are inactive results; ! = not active in a repeat; [ ] = another dose, or the depositor's remark. Unless noted, the call rests on the fitted dose curve; in most records, active means well fitted curve in the direction sought with a large enough effect; inconclusive means small, poorly fitted or top-dose-only effect, or another doubt; inactive means no such curve, though single readings can be large; an effect the other way counts as inactive or inconclusive.

Screening O=C(CSc1nc2ccccc2nc1SCC(=O)N1CCCCC1)N1CCCCC1 returned GLP1R cytotox inconclusive, GLP1R ag -1.1%, LDHA block 1.4, ClpP mod -0.6%, p53 reactivation -19.9% and GLP-1R inv ag 10µM*.
Screening CCc1nc(N2CCN(C(=O)c3ccco3)CC2)c(C#N)c2c1COC(C)(C)C2 returned GLP1R cytotox -2.2%, GLP1R ag 20.2%, LDHA block -5.3, ClpP mod 3.4%, p53 reactivation -5.2% and GLP-1R inv ag -2.9%.
Screening CCCN(CCC)CCCNC(=O)c1cc2c(-c3ccc(Cl)cc3)nn(C)c2s1 returned GLP1R cytotox 2.3%, LDHA block 5.8, ClpP mod inconclusive and GLP-1R inv ag -9.2%.
CCCCN(C)C(=O)CSc1nc2ccccc2nc1Cc1ccc(C)cc1 was read as GLP1R cytotox -19.8%, LDHA block 3.3, ClpP mod -3.8% and GLP-1R inv ag 11.2µM*.
`COCCCN1C(=O)C(=O)/C(=C(/O)c2ccc3c(c2)OCCO3)C1c1ccc(C(=O)OC)cc1` (configuration not stated) gave GLP1R cytotox 5.2%, GLP1R ag 11.4%, LDHA block -1.9, ClpP mod 31.6µM*, p53 reactivation 3.2% and GLP-1R inv ag 0.7%.
`CSc1[nH]c(=O)c(C(=O)O)cc1C#N` gave GLP1R cytotox -2.9%, GLP1R ag -5.4%, LDHA block 9.8, ClpP mod 39.8µM*, p53 reactivation -7.2% and GLP-1R inv ag -3.0%.
`COc1ccc(OCC(=O)Nc2ccc(C(=O)Nc3ccccc3C(=O)O)cc2)cc1` gave GLP1R cytotox 5.7%, GLP1R ag -4.9%, LDHA block -10.4, ClpP mod 2.3%, p53 reactivation 25.0% and GLP-1R inv ag 66.4%.
`COC(=O)COc1cc(C)cc2oc(=O)c(CC(=O)OC)c(C)c12` gave GLP1R cytotox -2.2%, GLP1R ag 4.2%, LDHA block -7.7, ClpP mod 14.1µM*, p53 reactivation 16.8% and GLP-1R inv ag 3.6%.
`CCn1c(C)nc2cc(C(=O)NNS(=O)(=O)c3ccccc3F)ccc21` gave GLP1R cytotox -2.3%, GLP1R ag -8.1%, LDHA block -3.2, ClpP mod 3.16µM*, p53 reactivation inconclusive and GLP-1R inv ag 13.2%.
`CNC(=S)NCCc1ccc(OC)cc1` gave GLP1R cytotox -0.5%, GLP1R ag 2.3%, LDHA block -7.3, p53 reactivation 15.6% and GLP-1R inv ag 13.1%.
Screening CCc1ccc2nc(NC(=O)CCCc3cccs3)sc2c1 returned GLP1R cytotox 2.3%, GLP1R ag 1.4%, LDHA block -0.8, ClpP mod 12.6µM*, p53 reactivation 18.2% and GLP-1R inv ag inconclusive.
Cc1onc(-c2c(F)cccc2Cl)c1C(=O)OCC(=O)NC(=O)NCC(C)C was read as GLP1R cytotox -2.6%, GLP1R ag 10.4%, LDHA block -2.5, p53 reactivation 0.5% and GLP-1R inv ag 12.6µM*.
`COc1ccc2[nH]c(=O)c(CN(Cc3nnnn3Cc3ccccc3)CC3CCCO3)cc2c1` (configuration not stated) gave GLP1R cytotox -14.8%, GLP1R ag 19.0%, LDHA block -1.6, ClpP mod 28.2µM*, p53 reactivation -5.5% and GLP-1R inv ag 7.5%.
`O=C(O)COc1ccc(C=C2SC(=S)N(c3ccccc3)C2=O)cc1` gave GLP1R cytotox inconclusive, GLP1R ag 0.7%, LDHA block -2.5 and GLP-1R inv ag -13.7%.
`COc1cccc(-c2cc(NC=O)c3ncc(-c4ccc(OC)c(OC)c4)n3c2)c1` gave GLP1R cytotox -26.4%, GLP1R ag inconclusive, LDHA block -5.8, ClpP mod inconclusive and GLP-1R inv ag inconclusive.
`CCOC(=O)N1CCC(N2Cc3cccc(C(=O)Nc4cc(F)ccc4F)c3C2=O)CC1` gave GLP1R cytotox 4.2%, GLP1R ag -2.0%, LDHA block -0.1, ClpP mod -0.5%, p53 reactivation -2.5% and GLP-1R inv ag 10.1%.
`CC1CCCN(C(=O)COc2ccc3c(c2)OCO3)C1` (configuration not stated) gave GLP1R cytotox -4.7%, GLP1R ag -2.3%, LDHA block 0.2, ClpP mod 0.0%, p53 reactivation 24.8% and GLP-1R inv ag 32.9%.
Screening COC(=O)C1Cc2c([nH]c3ccccc23)CN1 (configuration not stated) returned GLP1R cytotox -3.7%, GLP1R ag -5.0%, LDHA block -4.0, ClpP mod 31.6µM*, p53 reactivation 5.8% and GLP-1R inv ag -19.6%.
`Cc1ccc(OC(=O)COc2ccccc2C)c(-n2nc3ccccc3n2)c1` gave GLP1R cytotox -17.8%, GLP1R ag 0.4%, LDHA block 4.5, ClpP mod inconclusive, p53 reactivation 39.8µM* and GLP-1R inv ag 54.3%.
`CCCCNC(=O)COC(=O)c1ccc(Cl)c(S(N)(=O)=O)c1` gave GLP1R cytotox -5.0%, GLP1R ag -6.9%, LDHA block -8.7, ClpP mod 14.1µM*, p53 reactivation 5.1% and GLP-1R inv ag 3.3%.
`COc1ccc(CC(=O)N2CC3(C)CC2CC(C)(C)C3)cc1` (configuration not stated) gave GLP1R cytotox -12.2%, GLP1R ag 0.8%, LDHA block 1.9, ClpP mod 0.6%, p53 reactivation -7.6% and GLP-1R inv ag 11.2µM*.
For CCCCCCNC(=O)Cc1c(O)c2ccccc2[nH]c1=O the results were GLP1R cytotox 7.9%, GLP1R ag -8.3%, LDHA block -3.7, ClpP mod 28.2µM*, p53 reactivation 3.9% and GLP-1R inv ag 7.6%.
Screening CCC(Sc1nc2cc3c(cc2c(=O)n1CCCC(=O)NCc1ccc(OC)cc1)OCO3)C(=O)NCCCOC (configuration not stated) returned GLP1R cytotox -3.9%, LDHA block -0.3, ClpP mod 0.0% and GLP-1R inv ag 13.6%.
Screening COC(=O)COc1ccc(Cl)cc1C1Nc2ccccc2C(=O)N1c1ccc(OC)cc1 (configuration not stated) returned GLP1R cytotox -5.5%, GLP1R ag 6.1%, LDHA block 5.3, ClpP mod -25.7%, p53 reactivation 14.3% and GLP-1R inv ag -0.5%.
For COc1c(C)cc(C(=O)C2CCCN(C(=O)Cn3nc(C)nc3C)C2)cc1C (configuration not stated) the results were GLP1R cytotox -2.6%, GLP1R ag -3.3%, LDHA block 2.4, ClpP mod -1.1%, p53 reactivation 1.3% and GLP-1R inv ag 2.7%.
